Test results from PubChem BioAssay (NCATS).
Where “and” joins values, the source holds several entries; their conditions need not be identical. Equal values may be shown once. Records with an inconclusive call do not appear. Calls of active or inactive are those of the source. Calls come from the whole dose curve; as a rule, active = well fitted inhibition curve with a large enough effect; inconclusive = small, poorly fitted or top-dose-only effect; inactive = flat fitted curve, though single readings scatter.

Columns and labels:
[1] = test system: NIH3T3; assay: Cytotoxic Profiling of Annotated Libraries Using Quantitative High-Throughput Screening (AID 1296008); settings: Five cell lines viability, CellTiter-Glo ATP luminescence, 48-72 h; max response: stronger effect = lower value
In short: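 Cytotoxicity was measured as CellTiter-Glo ATP luminescence, read after 10 min at room temperature. Compound treatment of the cells lasted 48 or 72 hr at 37 degrees Celsius in a qHTS format.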

[2] = test system: MCC-13; assay: qHTS assay to identify novel small-molecules to repurpose for Merkel cell carcinoma treatment (AID 1296009); settings: MCC and control cell lines, CellTiter-Glo viability, 72 h; series mostly up to 46 µM
In short: (§1)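 Cell viability measured by CellTiter-Glo following 72 hr compound treatment at 37 degree celsius, with NPC and MIPE libraries tested in 8- and 11-point concentration series.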

[3] = test system: MCC-26; assay: as above; settings: MCC and control cell lines, CellTiter-Glo viability, 72 h; series mostly up to 46 µM
In short: as §1

[4] = test system: MKL-1; assay: as above; settings: MCC and control cell lines, CellTiter-Glo viability, 72 h; series mostly up to 46 µM
In short: as §1

[5] = test system: MKL-2; assay: as above; settings: MCC and control cell lines, CellTiter-Glo viability, 72 h; series mostly up to 46 µM
In short: as §1

[6] = test system: UISO; assay: as above; settings: MCC and control cell lines, CellTiter-Glo viability, 72 h; series mostly up to 46 µM
In short: as §1

[7] = test system: WaGa; assay: as above; settings: MCC and control cell lines, CellTiter-Glo viability, 72 h; series mostly up to 46 µM
In short: as §1

[8] = test system: HACAT; assay: as above; settings: MCC and control cell lines, CellTiter-Glo viability, 72 h; at 44.8 µM (top of the series) unless noted
In short: as §1

[9] = test system: HEK293T; assay: as above; settings: MCC and control cell lines, CellTiter-Glo viability, 72 h; at 44.8 µM (top of the series)
In short: as §1

[10] = test system: NIH3T3; assay: as above; settings: MCC and control cell lines, CellTiter-Glo viability, 72 h; at 44.8 µM (top of the series) unless noted
In short: as §1
% is set by controls: 0 for no effect and ±100 for the full control effect; potency is the fitted concentration of half-maximal effect.
Note: nearly all actives have a fitted effect of over 60% in size.

CN(C)c1cc(NC(=O)CNC(C)(C)C)c(O)c2c1C[C@@H]1C[C@H]3[C@H](N(C)C)C(=O)C(C(N)=O)=C(O)[C@@]3(O)C(=O)C1=C2O
inactive: max response [1] -1.41% | Potency [2] | Potency [3] | Potency [4] | Potency [5] | Potency [6] | Potency [7]

O=C1NC(=O)C(=Cc2cccc(C(F)(F)F)c2)S1
inactive: max response [1] -7.62% | Potency [2] | Potency [3] | Potency [4] | Potency [5] | Potency [7]

O=c1cc(-c2ccc(O)cc2)oc2cc(O)cc(O)c12
inactive: max response [1] -14.4% | Potency [2] | Potency [3]
active: Potency [4] 2.35 µM | Potency [5] 1.66 µM | Potency [7] 2.09 µM

CN[C@@H](C)C(=O)N[C@H]1CN(C(=O)CC(C)C)CC[C@H]2CC[C@@H](C(=O)NC(c3ccccc3)c3ccccc3)N2C1=O
inactive: max response [1] -2.17% and -4.72% | Potency [2] | Potency [3] | Potency [5]

CC1(C)CCC(CN2CCN(c3ccc(C(=O)NS(=O)(=O)c4ccc(NCC5CCOCC5)c([N+](=O)[O-])c4)c(Oc4cnc5[nH]ccc5c4)c3)CC2)=C(c2ccc(Cl)cc2)C1
inactive: max response [1] -21% and 4.74% | Potency [2] | Potency [3] | Potency [4] | Potency [6] | Potency [7]

Cc1cc(OCCCc2c(C(=O)O)n(Cc3cccnc3)c3c(-c4c(COc5ccc(N6CCN([S+](C)(=O)[O-])CC6)cc5)nn(C)c4C)cccc23)cc(C)c1Cl
inactive: max response [1] -3.92% | Potency [2] | Potency [3] | Potency [4] | Potency [5] | Potency [6] | Potency [7]

Cn1cc(C=C2C(=O)Nc3cccnc32)c2ccccc21
inactive: max response [1] -5.8% | Potency [2] | Potency [3] | Potency [4] | Potency [5] | Potency [6] | Potency [7]

COc1ccc2c(Oc3ccc(NC(=O)c4c(C)n(CC(C)(C)O)n(-c5ccccc5)c4=O)nc3)ccnc2c1
active: Potency [1] 3.66 µM
inactive: Potency [2] | Potency [3] | Potency [4] | Potency [5] | Potency [6] | Potency [7]

NC(CO)(CO)CCc1ccc(Sc2cccc(OCc3ccccc3)c2)cc1Cl
inactive: Potency [2] | Potency [3]
active: Potency [1] 16.6 µM | Potency [4] 13.2 µM | Potency [5] 23.5 µM | Potency [7] 5.26 µM

O=c1c(-c2ccc(O)cc2)coc2cc(O[C@@H]3O[C@H](CO)[C@H](O)[C@H](O)[C@H]3O)ccc12
inactive: max response [1] 1.51% | Potency [2] | Potency [3] | Potency [4] | Potency [5] | Potency [6] | Potency [7]

CC(C)(Cc1ccc2ccccc2c1)NC[C@@H](O)COc1cccc(Cl)c1C#N
inactive: max response [1] -24.7% | Potency [2] | Potency [3] | Potency [4] | Potency [6]

Nc1ncnc2c1ncn2[C@@H]1O[C@H](CO)C[C@@H]1O
inactive: max response [1] -2.75% | Potency [2] | Potency [3] | Potency [4] | Potency [5] | Potency [6]
active: Potency [7] 14.8 µM

Oc1ccc(C2CCN(c3ccnc4ccccc34)CC2)cc1O
inactive: max response [1] -5.13% | Potency [2] | Potency [3] | Potency [6]

NC(=O)c1cnc(-c2ccc(C3(N)CCC3)cc2)c(-c2ccccc2)c1
inactive: max response [1] 4.42% | Potency [2] | Potency [3] | Potency [4] | Potency [5] | Potency [6] | Potency [7]

Cc1c(NC(=O)c2ccc(C(C)(C)C)cc2)cccc1-c1cn(C)c(=O)c(Nc2ccc(C(=O)N3CCOCC3)cc2)n1
inactive: max response [1] -19.5% and -5.9% | Potency [2] | Potency [3] | Potency [4] | Potency [5] | Potency [7]

COc1ccc(-c2oc3c(CC=C(C)C)c(OC4O[C@H](CO)[C@@H](O)[C@H](O)[C@@H]4O)cc(O)c3c(=O)c2OC2O[C@@H](C)[C@H](O)[C@@H](O)[C@@H]2O)cc1 (some centres undefined)
inactive: max response [1] -16.5% | Potency [2] | Potency [3] | Potency [4] | Potency [7]

O=C(Nc1ccccc1Br)N[C@@H]1CCN(c2ccc(C(F)(F)F)cn2)C1
inactive: max response [1] -2.32% | Potency [2] | Potency [3] | Potency [4] | Potency [5] | Potency [6] | Potency [7]

O=C(Nc1cc(Cl)cc2c1[nH]c1cnccc12)c1cccnc1
inactive: max response [1] 2.41% | Potency [2] | Potency [3] | Potency [4] | Potency [5] | Potency [6] | Potency [7]

CC(C)NCC(O)COc1cccc2[nH]ccc12 (centres undefined)
inactive: max response [1] -7.28% and 1.44% | Potency [2] | Potency [3] | Potency [4] | Potency [5] | Potency [6] | Potency [7]

CC[C@H]1OC(=O)[C@H](C)C(=O)[C@H](C)[C@@H](O[C@H]2O[C@H](C)C[C@H](N(C)C)[C@@H]2O)[C@](C)(OC)C[C@@H](C)C(=O)[C@H](C)[C@H]2N(CCCCn3cnc(-c4cccnc4)c3)C(=O)O[C@]12C
inactive: max response [1] -10.2% | Potency [2] | Potency [3] | Potency [4] | Potency [5] | Potency [6] | Potency [7]

CCn1c(C(=O)N(C2CC2)C2CC2)cc2c3c(ncn3C)c(Nc3cc(C)n(C)n3)nc21
inactive: Potency [2] | Potency [3] | Potency [4] | Potency [5] | Potency [6] | Potency [7]
active: Potency [1] 23.5 µM

CC(=O)O[C@]1(C(C)=O)CC[C@@H]2[C@@H]3C[C@H](C)C4=CC(=O)CC[C@]4(C)[C@H]3CC[C@@]21C
inactive: outcome [8] | outcome [9] | Potency [2] | Potency [3] | Potency [6]

CNC(=O)c1ccccc1Sc1ccc2c(C=Cc3ccccn3)n[nH]c2c1
inactive: Potency [3]
active: Potency [1] 3.72 µM | Potency [7] 11.8 µM

CCCCCNC(=O)N1CCC(CN(Cc2ccc(Cl)cc2)Cc2ccc([N+](=O)[O-])s2)C1 (centres undefined)
inactive: max response [1] -17.3% | Potency [2] | Potency [4] | Potency [6] | Potency [7]

CC(C)(C(=O)NCC(F)(F)C(F)(F)F)C(=O)N[C@@H]1C(=O)Nc2ccccc2-c2ccccc21
inactive: outcome [1] | Potency [2] | outcome [10]

CC(=O)Nc1ccc([C@H](C)C(=O)Nc2ncc(C(C)C)s2)cc1
active: Potency [1] 8.33 µM and 9.2 µM | Potency [5] 9.35 µM | Potency [6] 7.43 µM

COc1cc(Nc2ncc(F)c(Nc3ccc4c(n3)NC(=O)C(C)(C)O4)n2)cc(OC)c1OC
inactive: Potency [2] | Potency [4] | Potency [5] | Potency [6] | Potency [7]
active: Potency [1] 8.2 µM

CN(C)Cc1cccc(N=C(c2ccccc2)c2c(O)[nH]c3cc(C(=O)N(C)C)ccc23)c1
active: Potency [1] 13.2 µM
inactive: Potency [2] | Potency [4] | Potency [7]

CO[C@H]1C(=O)[C@]2(C)[C@@H](OC)C[C@H]3OC[C@@]3(OC(C)=O)[C@H]2[C@H](OC(=O)c2ccccc2)[C@]2(O)C[C@H](OC(=O)[C@H](O)[C@@H](NC(=O)OC(C)(C)C)c3ccccc3)C(C)=C1C2(C)C
inactive: max response [1] -69.8% | Potency [2] | Potency [4] | Potency [5] | Potency [6] | Potency [7]

CN(C)C1CCN(C(=O)c2ccc(NC(=O)Nc3nc(N4CCOCC4)nc(N4CCOCC4)n3)cc2)CC1
active: Potency [1] 0.0935 µM | Potency [3] 0.833 µM | Potency [4] 0.132 µM | Potency [5] 0.296 µM | Potency [6] 0.0264 µM | Potency [7] 0.105 µM

C[C@H](NC(=O)c1sccc1OCc1ccc(Cl)cc1)c1ccccc1
inactive: max response [1] -27.6% | Potency [2] | Potency [4]

NC(=O)c1cccc2[nH]c(-c3ccc([C@H]4CCCN4)cc3F)nc12
inactive: max response [1] 0.71% | Potency [2]
active: Potency [4] 20.9 µM | Potency [5] 2.35 µM | Potency [7] 20.9 µM

CC[C@]1(O)C[C@@H]2CN(CCc3c([nH]c4ccccc34)[C@@](C(=O)OC)(c3cc4c(cc3OC)N(C=O)[C@@H]3C45CCN4CC=C[C@](CC)([C@H]45)[C@@H](OC(C)=O)[C@]3(O)C(=O)OC)C2)C1 (some centres undefined)
inactive: max response [1] -0.0535% | Potency [2] | Potency [4]

O=C(O)c1ccc(-c2c[nH]c3ncc(-c4ccccc4)cc23)cc1C1CCCC1
inactive: outcome [8] | outcome [9] | Potency [2] | Potency [3] | Potency [4] | Potency [6] | Potency [7]

CCN(CC)CCOC(=O)c1ccc(N)cc1
inactive: outcome [8] | outcome [9] | Potency [2] | Potency [3] | Potency [4] | Potency [5] | Potency [6] | Potency [7]

N#CC(=C(N)Sc1ccccc1N)C(C#N)=C(N)Sc1ccccc1N
active: Potency [6] 1.05 µM
inactive: max response [1] -4.19% | Potency [2] | Potency [4] | Potency [7]

C=C1C(=O)[C@@]23C(CC[C@@H]1[C@H]2O)[C@@]12CO[C@]3(O)[C@@H](O)[C@@H]1C(C)(C)CC[C@@H]2O (some centres undefined)
active: Potency [1] 18.7 µM | Potency [2] 16.6 µM | Potency [4] 1.18 µM | Potency [5] 0.935 µM | Potency [6] 14.8 µM | Potency [7] 0.833 µM

COc1cc(N2CCC(N3CCN(C)CC3)CC2)ccc1Nc1ncnc(Nc2ccccc2S(=O)(=O)C(C)C)n1
active: Potency [1] 3.32 µM and 3.66 µM | Potency [3] 11.8 µM
inactive: Potency [5] | Potency [7]

CC(C)n1nc(-c2ccc3oc(N)nc3c2)c2c(N)ncnc21
active: Potency [1] 5.3 nM and 259 nM | Potency [6] 0.0264 µM

COC[C@@H](c1ccc(C(F)(F)F)cc1)N1CCN(C2(C)CCN(C(=O)c3c(C)ncnc3C)CC2)C[C@H]1C
inactive: max response [1] 4.62% | Potency [2] | Potency [4] | Potency [5] | Potency [6] | Potency [7]

COc1cc2c(cc1OC)CN(CCc1ccc(NC(=O)c3cc(OC)c(OC)cc3NC(=O)c3cnc4ccccc4c3)cc1)CC2
inactive: max response [1] -16.8% | Potency [2] | Potency [4] | Potency [5] | Potency [6] | Potency [7]

COc1ccc(-c2nc(N3CCOCC3)c3sc(CN(C)c4ncc(C(=O)NO)cn4)cc3n2)cn1
active: Potency [1] 0.118 µM | Potency [2] 0.0662 µM | Potency [6] 0.0235 µM | Potency [7] 0.0026 µM

Cc1ccn(-c2ccc(-c3ncco3)cc2)c(=O)c1-c1ccc2nc(N)ncc2c1
inactive: Potency [2] | Potency [4] | Potency [7]
active: Potency [1] 16.6 µM and 6.51 µM

CO[C@@H](C(=O)N1Cc2[nH]nc(NC(=O)c3ccc(N4CCN(C)CC4)cc3)c2C1)c1ccccc1
active: Potency [1] 14.8 µM
inactive: Potency [5] | Potency [6]

Cc1nnc(C(C)C)n1C1C[C@H]2CC[C@@H](C1)N2CC[C@H](NC(=O)C1CCC(F)(F)CC1)c1ccccc1 (some centres undefined)
inactive: outcome [1] | Potency [2] | Potency [4] | Potency [5] | outcome [10] | Potency [6] | Potency [7]

COc1ccc(-c2cc(=O)c3c(O)cc(O)cc3o2)cc1O
inactive: max response [1] -2.97% | Potency [2] | Potency [4] | Potency [5]

Cc1ccc(F)c(NC(=O)Nc2ccc(-c3cccc4[nH]nc(N)c34)cc2)c1
inactive: max response [1] -7.65% | Potency [2] | Potency [5] | Potency [7]
